Reference: PubChem BioAssay (NCI)
The panel holds about 83,000 compounds, 20% with a hit somewhere; the sample as a whole holds those more often.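 Negative percent growth values reflect cell death: -40 means 40% of the cells present at the start died, and -100 means all died.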 Values without a mark were called inactive. Rule for the calls: active = growth percent below 10; inactive = the rest.

Tested on: MDA-MB-468 breast
Test: NCI-60 one-dose screen, 48 h (100 = growth as untreated, 0 = no growth, -100 = all killed)
Settings: 10 µM unless noted

| SMILES | growth [%] |
| --- | --- |
| O=C1/C(=C\c2cn(Cc3ccccc3)c3ccc(Br)cc23)c2ccccc2N1c1c(Cl)cccc1Cl | 84.1 |
| CCCCc1oc2ccccc2c1C(=O)c1ccc(O)cc1 | 78.4 |
| COC(=S)SCN(CSC(=S)OC)c1ccc(Cl)cc1 | 95.1 |
| O=C1c2ccccc2C(=O)c2c(Nc3ccc(CCO)cc3)ccc(O)c21 | 38 |
| CCNCC(C)(C)O | 115 |
